Out of some 320,000 compounds screened, about 2,100 (0.66%) were called active. Roughly 53% stayed inconclusive and do not appear here. This is one part of a sample in which actives are shown more often than they occur. Calls come from the whole dose curve; as a rule, active = well fitted inhibition curve with a large enough effect in the signal ratio, with a control signal flat (not every such curve was filed as active); inconclusive = small, poorly fitted or top-dose-only effect, or effect the other way, or a change in a side signal; inactive = flat fitted curve, though single readings scatter; the % refers to the signal ratio.
Potency is the fitted concentration of half-maximal effect.

A short description of the experiment: qHTS Assay for Lipid Storage Modulators in Drosophila S3 Cells.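 For cell number change: cells counted by Cell Tracker Red CMTPX staining in the red channel.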 For lipid storage change, negative = inhibition: % is set by controls: 0 for no effect and ±100 for the full control effect. Conditions: BODIPY lipid droplet fluorescence, 18-24 h, cells fed with added oleic acid; cell number change: measured here: cell count max response; series mostly up to 46.1 µM; lipid storage change, negative = inhibition: at the top concentration. The method in brief: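 Drosophila S3 cells loaded with oleic acid (400 uM, as added) and compounds at several concentrations; lipid droplets imaged by 488-nm laser-scanning cytometry, 500–530 nm intensity and object ratio to cell channel. Percent activity normalized to 20 uM Triacsin C.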
Consider `CCOc1ccc(C(C)=O)cc1CN1C(=O)NC2(CCCCC2C)C1=O` (stereo not drawn), for which the “lipid storage change, negative = inhibition” value is 17.5% (inactive) and the cell number change is -2.29%.

In the case of `O=C(O)c1c2c(nc3ccc(Cl)cc13)CCC2`, the Potency is 0.0517 µM (active).

As to `CC(=O)N(C(C)=O)c1nc(-c2ccccc2)cn1/N=C/c1ccccc1`, the Potency was 1.64 µM (active) and the cell number change was -51.6%.

As to `CCOC(=O)C1=NNC2C(=O)N(CC)C(=O)C12` (stereo not drawn), the Potency was 13 µM (active) and the cell number change was 12.2%.

Regarding `Cc1oc(/C=N/NC(=O)CN(c2ccccc2Br)S(C)(=O)=O)cc1Br`, the “lipid storage change, negative = inhibition” value is 4.78% (inactive) and the cell number change was 0.768%.

Turning to `Cc1ccc(NS(=O)(=O)c2ccc(NS(=O)(=O)c3cccs3)cc2)cc1`, the outcome was inactive.

Turning to `COc1ccc(NC(=O)C2CC(c3c(F)cccc3Cl)=NO2)cc1OC` (stereo not drawn), the “lipid storage change, negative = inhibition” value was -13% (inactive) and the cell number change turned out to be -11.7%.

For `COCc1nnc(NS(=O)(=O)c2ccc([N+](=O)[O-])cc2)s1`, the Potency is 25.9 µM (active) and the cell number change is 7.28%.

For the molecule `COc1cccc(CNC(=O)C(=O)NCCC2CCCCN2S(=O)(=O)c2ccccc2)c1` (stereo not drawn), the call was inactive and the cell number change was -8.33%.

As for `CCOc1ccc(N(C(C)C(=O)NC2CCCCCC2)S(C)(=O)=O)cc1` (stereo not drawn), the result was inactive.

As for `N#C/C(C(=O)Oc1ccccc1)=C1\C=Cc2ccccc2N1`, the “lipid storage change, negative = inhibition” value was -11.1% (inactive) and the cell number change was -1.92%.

On to `COc1ccccc1-n1cnnc1SCC(=O)N1CCOCC1`, for which the Potency was 0.0146 µM (active) and the cell number change is -10.4%.

In the case of `CC1CN(C(=O)COC(=O)c2ccc(NC(=O)CC#N)cc2)CC(C)O1` (stereo not drawn), the result was inactive and the cell number change amounted to -23.4%.

As for `O=C(CCN1C(=O)/C(=C\c2ccccc2F)SC1=S)N1CCCCC1`, the outcome was inactive and the cell number change is 13.6%.

Consider `CCOC(=O)C(=CNc1ccc(C(F)(F)F)cc1)C(=O)OCC`, for which the molecule was called inactive and the cell number change was 11.9%.

Turning to `COc1ccc(C)cc1NC(=O)C1CCC(CNc2c(N3CCOCC3)c(=O)c2=O)CC1` (stereo not drawn), the “lipid storage change, negative = inhibition” value was 9.49% (inactive) and the cell number change turned out to be 18.9%.

Take `O=C(CN1C(=O)/C(=C/c2cccc(Br)c2)SC1=S)NCCCN1CCOCC1`: the molecule was called inactive.

Turning to `COC(=O)c1sc2ncccc2c1OCc1ccccc1Cl`, the “lipid storage change, negative = inhibition” value is -7.27% (inactive) and the cell number change is -10.8%.

`Cc1ccc(S(=O)(=O)NCc2ccco2)cc1C`: the Potency is 10.3 µM (active) and the cell number change worked out at -8.6%.

As to `CCCNC(=O)c1ccc(N2CCC3(CC2)CC(c2cccc(Br)c2)=NO3)c(NC(=O)c2cccc(C)c2)c1`, the “lipid storage change, negative = inhibition” value is -10.4% (inactive) and the cell number change is -6.01%.

On to `CCC1CN(C(=O)N2CCC(C(=O)NCc3ccccc3OC)CC2)c2ccccc2O1` (stereo not drawn), for which the “lipid storage change, negative = inhibition” value was -7.34% (inactive) and the cell number change amounted to 16.5%.

Consider `CC(=O)Nc1ccccc1/C=C/c1ccc2c(C)cc(C)c(O)c2n1`, for which the “lipid storage change, negative = inhibition” value is 14.1% (inactive) and the cell number change was 8.64%.

Take `O=C(O)c1ccc2c(c1)C(=O)N(c1ncccn1)C2=O`: the “lipid storage change, negative = inhibition” value was 2.95% (inactive) and the cell number change was -0.987%.

With `CCCCN(C)CCn1c(=S)[nH]c2cc(OCC)c(OCC)cc2c1=O`, the “lipid storage change, negative = inhibition” value is 1.86% (inactive) and the cell number change was 5.41%.

Turning to `Cc1onc(-c2ccccc2Cl)c1C(=O)N1CCN(C=O)CC1`, the molecule was called inactive.

Take `Cc1cc(C)c2c(=O)cc(C(F)(F)F)oc2n1`: the “lipid storage change, negative = inhibition” value was 9.56% (inactive) and the cell number change was 15.1%.

Turning to `COc1cccc(N(CC(=O)NCCSCc2ccc(Cl)cc2)S(C)(=O)=O)c1`, the outcome was inactive and the cell number change worked out at -16.4%.

`Cn1nc(C(=O)NNC(=O)C(CCC(N)=O)NS(=O)(=O)c2ccc(Cl)cc2)c2ccccc2c1=O` (stereo not drawn): the “lipid storage change, negative = inhibition” value is 6.87% (inactive) and the cell number change amounted to 15.9%.

Consider `O=c1oc(-c2cccs2)nc2sc3c(c12)CCC3`, for which the “lipid storage change, negative = inhibition” value is -1.18% (inactive) and the cell number change is 1.06%.

With `COc1ccc(CN(C)S(=O)(=O)c2nnc(NC(=O)c3cccc(F)c3)s2)cc1`, the molecule was classed as inactive.

`O=C(COc1coc(CN2CCN(c3ccccc3)CC2)cc1=O)NCC1CCCO1` (stereo not drawn): the outcome is “inactive [at 0.0737 µM]”.

As to `Cc1cccn2c(CN3CCCC(c4ccccc4)C3)c(C(=O)N3CCOCC3)nc12` (stereo not drawn), the “lipid storage change, negative = inhibition” value was -8.42% (inactive) and the cell number change was -15.3%.

On to `O=C(NCCN1C(=O)S/C(=C/c2cccnc2)C1=O)c1cccs1`, for which the Potency is 2.31 µM (active) and the cell number change is -5.78%.

As to `CCCn1c(SCC(=O)NC2CC2)nnc1-c1cccs1`, the “lipid storage change, negative = inhibition” value was -14.1% (inactive) and the cell number change was 9.09%.

In the case of `Cn1c(NC(=O)/C=C/c2c(F)cccc2Cl)cc(=O)n(C)c1=O`, the “lipid storage change, negative = inhibition” value was -6.34% (inactive) and the cell number change amounted to 12.8%.

Turning to `CC(=O)OCCc1c(C)nc2nc[nH]n2c1=O`, the Potency is 29.1 µM (active) and the cell number change was -16.2%.

For the molecule `CCC1=C(OC(=O)N(CC)CC)N2C(=O)OC(=NCc3ccccc3)[C@]2(C)[C@H]2C1=CC[C@H]1C(=O)N(c3ccccc3)C(=O)[C@H]12`, the “lipid storage change, negative = inhibition” value was 10.2% (inactive) and the cell number change came out at 11.7%.

Consider `CS(=O)(=O)c1ncc(Cl)c(C(=O)Nc2ccc(OC(F)F)cc2)n1`, for which the Potency is 18.4 µM (active) and the cell number change is -13.9%.

On to `COc1ccccc1CCNC(=O)c1cc(-c2ccncc2)nc2ccc(Br)cc12`, for which the “lipid storage change, negative = inhibition” value is -8.45% (inactive) and the cell number change is -14.5%.

`CSC1=NC2(CCCCC2)C2=C(CCCC2)N1`: the Potency is 5.8 µM (active) and the cell number change is -4.54%.

Regarding `O=C(NCCCN1CCCCC1)C1CCN(c2ncnc3c2nc2n3CCCCC2)CC1`, the call was inactive and the cell number change was determined as 15.5%.

As for `O=C(C#Cc1ccccc1)Nc1ccc(F)cc1`, the “lipid storage change, negative = inhibition” value is -7.35% (inactive) and the cell number change was found to be -2.07%.

With `O=[N+]([O-])c1ccc(CN2CCCCCC2)s1`, the “lipid storage change, negative = inhibition” value is -6.35% (inactive) and the cell number change came out at -8.81%.

Consider `COC(=O)N1[C@H](Cc2ccccc2)C=C[C@]1(C)C(=O)NCc1ccccn1`, for which the “lipid storage change, negative = inhibition” value is -3.63% (inactive) and the cell number change was 11.5%.

`C=CCn1cccc(C(=O)Nc2ccc(C)cc2)c1=O`: the “lipid storage change, negative = inhibition” value is 15.4% (inactive) and the cell number change worked out at 10.2%.

In the case of `Cc1cc(C(=O)NC2CCC(C)CC2)c(C)o1` (stereo not drawn), the “lipid storage change, negative = inhibition” value was -14.9% (inactive) and the cell number change was -8.31%.

On to `CC1(C)Cc2c(cnn2-c2ccc(F)cc2)C(NC(=O)C2=NNC(=O)CC2)C1` (stereo not drawn), for which the molecule was classed as inactive.

Consider `COCC(=O)N1CCN(c2cccc(Cl)c2)CC1`, for which the “lipid storage change, negative = inhibition” value was 11.4% (inactive) and the cell number change came out at -20.3%.
